Test results from PubChem BioAssay (NCI).
Compounds without any hit were thinned out: in the full panel of roughly 83,000, 20% have a hit.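 The endpoint reported here, percent growth, reads 100 for growth as untreated, 0 for no net growth and -100 for all cells dead.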 Activity calls are given as the source filed them. Rule for the calls: active = growth percent below 10; inactive = the rest.

Columns and labels:
Assay in all cases: NCI-60 one-dose screen, 48 h (100 = growth as untreated, 0 = no growth, -100 = all killed)
Conditions in all cases: 10 µM unless noted
[1] = system: HT29 colon
[2] = system: SNB-75 CNS
[3] = system: U251 CNS
[4] = system: SK-MEL-5 melanoma
[5] = system: LOX IMVI melanoma
[6] = system: SK-MEL-28 melanoma
[7] = system: EKVX NSCLC
[8] = system: SN12C renal
[9] = system: UO-31 renal
[10] = system: TK-10 renal
[11] = system: ACHN renal
[12] = system: CAKI-1 renal
[13] = system: A498 renal
[14] = system: CCRF-CEM leukemia
[15] = system: MOLT-4 leukemia
[16] = system: SR leukemia
[17] = system: PC-3 prostate
[18] = system: UACC-62 melanoma
[19] = system: SK-MEL-2 melanoma
[20] = system: SNB-19 CNS

Measured: growth

CC(O)c1nc2c(c(=O)n(C)c(=O)n2C)n1C (stereo unspecified)
inactive: [1] 113% | [2] 102% | [3] 102% | [4] 104% | [5] 104% | [6] 126% | [7] 111% | [8] 104% | [9] 91.1% | [10] 113% | [11] 105% | [12] 89.2% | [13] 105% | [14] 96.3% | [15] 117% | [16] 125%

CCCC[N+](CCCC)=c1ccc2nc3c(C)cc(N(CC)CC)cc3sc-2c1
active: [1] -68.6% | [2] -0.166% | [3] -11.3% | [17] -13.9% | [18] -35.7% | [5] -70.4% | [6] -2.53% | [19] -51% | [7] 4.13% | [8] -3.26% | [9] 0.703% | [10] 3.75% | [11] -34.1% | [12] -2.5% | [13] -5.54% | [14] -15.7% | [15] -20.1% | [16] -18.2%

C=C(C[C@](O)(C(=O)/C=C/c1ccc(Cl)cc1)C(=O)OC)c1ccccc1
active: [5] -72.4%
inactive: [1] 16.4% | [2] 75.7% | [3] 28.6% | [17] 65.4% | [4] 76% | [18] 53.8% | [19] 102% | [7] 82.8% | [8] 74.8% | [9] 52.6% | [10] 64.6% | [11] 72.2% | [12] 68.5% | [13] 97.1% | [14] 40.8% | [15] 62.9% | [16] 23.3%

c1cncc(CNc2ccccc2-c2nnc(Nc3ccc4c(c3)OCO4)o2)c1
active: [1] 8.59% | [4] -4.21% | [18] 3.81% | [5] 8.28% | [12] 9.02% | [13] -0.133%
inactive: [20] 38.7% | [3] 23% | [17] 27.9% | [6] 43.7% | [19] 65.8% | [7] 35.3% | [8] 28.8% | [9] 40.7% | [10] 50% | [11] 32.2% | [14] 19% | [15] 18.6%

O=C(CN1CCCCC1)Sc1nnc2sc3ccccc3n12
inactive: [1] 118% | [2] 74.6% | [3] 98.5% | [17] 93% | [18] 107% | [5] 103% | [6] 120% | [19] 109% | [7] 104% | [8] 103% | [9] 68.3% | [10] 122% | [11] 118% | [12] 86.2% | [13] 107% | [14] 104% | [15] 98.1% | [16] 99.9%

CCC(C)(C)C(=O)O[C@H]1C[C@@H](C)C=C2C=C[C@H](C)[C@H](CC[C@@H]3C[C@@H](O)CC(=O)O3)[C@H]21
inactive: [1] 76.9% | [2] 13.7% | [17] 33.9% | [6] 62.3% | [19] 26.3% | [7] 51.7% | [9] 52.1% | [10] 83.1% | [11] 14.7% | [14] 62.5% | [15] 72.8%
active: [3] 4.81% | [5] -16.2% | [12] -33.5% | [13] -38.8%

CSc1ncc2ncn(C3OC(CO)C(O)C3O)c2n1 (stereo unspecified)
inactive: [1] 108% | [2] 96% | [3] 103% | [4] 129% | [18] 103% | [5] 108% | [6] 115% | [7] 107% | [8] 120% | [9] 111% | [11] 105% | [13] 99.6% | [14] 99% | [15] 109% | [16] 111%

CCCCCCCCCCCCCCCCCC1=NC(C)(C)CN1CCO
active: [1] -44.7% | [3] -57.9% | [17] -52.4% | [4] -65.3% | [18] -77.1% | [5] -67% | [6] -78% | [19] -66.2% | [8] -29.6% | [9] -62.9% | [10] -33.8% | [11] -49.2% | [12] -41% | [14] -42.9% | [15] -55.7% | [16] -42.7%
inactive: [20] 38.2% | [7] 15.3% | [13] 117%

COc1ccc(C2CC(c3cccc(Nc4ccnc5cc(Cl)ccc45)c3)=NN2C=O)cc1 (stereo unspecified)
inactive: [20] 42.3% | [3] 16.5% | [17] 25.7% | [4] 14% | [18] 36% | [5] 31.7% | [6] 62.4% | [7] 39.4% | [8] 37.9% | [9] 22.8% | [10] 41.5% | [11] 45.5% | [12] 17.4% | [15] 15.8%
active: [1] -55.8% | [19] -9.66% | [13] 7.17% | [14] 7.54% | [16] 6.76%
